D1 PAM: potentiators of human D1 dopamine receptor; HEK293 TREx D1 cells, calcium flux, dopamine EC20 potentiation; potentiation, % at 10 µM; P21728; actives 0.036% (n = 360,000); in the data active = potentiation above about 30%; note: 0% is about no effect
Target sequence (P21728 whole entry, looked up): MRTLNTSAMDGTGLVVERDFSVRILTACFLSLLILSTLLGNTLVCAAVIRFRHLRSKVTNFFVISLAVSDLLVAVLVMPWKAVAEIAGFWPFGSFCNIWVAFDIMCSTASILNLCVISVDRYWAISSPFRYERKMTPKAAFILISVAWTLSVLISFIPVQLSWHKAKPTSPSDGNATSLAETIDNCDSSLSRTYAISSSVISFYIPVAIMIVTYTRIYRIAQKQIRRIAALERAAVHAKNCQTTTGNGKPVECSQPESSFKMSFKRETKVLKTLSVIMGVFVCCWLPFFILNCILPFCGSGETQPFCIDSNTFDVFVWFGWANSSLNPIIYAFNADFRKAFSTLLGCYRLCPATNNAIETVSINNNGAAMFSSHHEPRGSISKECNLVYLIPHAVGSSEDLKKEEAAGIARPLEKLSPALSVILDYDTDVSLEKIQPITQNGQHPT
D1 antagonist: blocks dopamine activation of the human D1 receptor; HEK293 TREx D1 cells, calcium flux, dopamine EC80; stronger effect = lower value; activity change, negative = inhibition, % at 10 µM; actives 3.2% (n = 360,000); AID 504652; in the data active = activity change below about -30%; note: % is set by controls: 0 for no effect and ±100 for the full control effect
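Allosteric or orthosteric antagonism assessed as attenuation of the calcium response to EC80 dopamine, added 180 s after compound, in induced HEK293 Trex D1 cells loaded with no-wash calcium dye.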
TRHR agonist: TRH receptor (human) agonism. P34981. TRHR cells, calcium flux fluo-8, FDSS agonist mode. activation, % at 2 µM. actives 0.18% (n = 360,000). AID 493084; note: 0% is about no effect
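TRHR-expressing cells loaded with fluo-8 calcium dye; 23 nL library compound pin-transferred, kinetic FDSS fluorescence (Ex 480/Em 530) recorded about 180 s for agonist-induced calcium release, before a 10 nM TRH EC20 addition for potentiator mode.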
D1 agonist: agonists of human D1 dopamine receptor | P21728 | HEK293 T-REx D1 cells, calcium flux, agonist mode | activation, % at 2 µM | actives 1% (n = 360,000) | AID 504660; note: 0% is about no effect
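Tetracycline-induced HEK293 TREx D1 cells, force-coupled to calcium signalling, were dye-loaded with a no-wash calcium kit. Compound was pin-added after a 10 s baseline. Fluorescence was read kinetically at 1 cycle/s for 180 s, with calcium rises flagged as agonism.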
TRHR enhancer: allosteric enhancers of human TRH receptor; P34981; TRHR cells, fluo-8 calcium fluorescence, EC20 TRH enhancement; enhancement, % at 2 µM; actives 0.66% (n = 360,000); in the data active = enhancement above about 30%; note: 0% is about no effect
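Enhancer read-out: after compound pinning and an initial kinetic agonist-mode read, an EC20 of TRH (10 nM final) was injected and fluo-8 calcium signal (Ex 480/Em 530) followed at 1 s/cycle for 100 cycles in TRHR-expressing cells.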
Starred values were filed as active, the others as inactive; . = no result given. Only some compounds are listed: those with a hit (about 4.7% of all), similar ones and a draw of the others. Cut-off read from the data, not from the text of the source, unless noted: active = activation above about 30%; inactive = the rest.

SMILES	D1 PAM	D1 antagonist	TRHR agonist	D1 agonist	TRHR enhancer
COc1ccc2nc(SCC(=O)Nc3ccc(S(=O)(=O)N4CCCC4)cc3)c(C#N)cc2c1	1.5	8.4	2.0	2.2	-1.0
COc1ccc(CN2CCN(C(=O)c3ccc(CNS(=O)(=O)c4ccc(C)cc4)cc3)CC2)c(OC)c1OC	-8.4	-30.2*	-0.5	7.1	-3.5
CN(c1ccc(F)cc1)S(=O)(=O)c1ccc(Cl)c(C(=O)Nc2ccncc2)c1	-3.2	-48.3*	0.4	8.5	-2.7
CC1(CC(=O)N/N=C/c2ccc(OCc3ccc(Cl)cc3Cl)cc2)OCCCO1	-7.5	-31.3*	0.4	4.2	-5.7
COc1ccc(OCCC(=O)OCC(=O)NCc2ccccc2OC)cc1	-6.1	-2.7	-1.6	-1.3	-6.5
Cc1ccc(NC(=O)CN(C)S(=O)(=O)c2cccs2)cc1F	-2.8	-37.3*	1.5	1.9	1.3
Cc1noc(C)c1S(=O)(=O)N(CC(=O)NCc1ccc(F)cc1)c1ccc(C(C)C)cc1	-5.4	-34.7*	0.6	2.7	-11.7
CCCCCN(C(=O)COC(=O)c1ccc(C)cc1)c1c(N)n(CCCC)c(=O)[nH]c1=O	-1.8	-34.6*	1.4	2.5	2.6
c1ccc2c(c1)nc1n2C2(N3CCOCC3)CCCC2C1N1CCOCC1 (stereo not drawn)	1.9	0.5	14.5	46.6*	4.5
CC(=O)NC(CC(=O)NC1CCCc2ccccc21)c1ccccc1 (stereo not drawn)	0.4	-20.9	0.0	-1.0	-3.8
Cc1[nH]c2c(Br)cccc2c1[C@H]1[C@@H](CC#N)C1(C)C	-3.9	2.6	0.0	5.0	32.2*
CCN1CCc2c(sc(NC(=O)c3ccc(S(=O)(=O)N(CC)c4ccccc4)cc3)c2C(N)=O)C1	-4.1	-20.5	74.0*	147.7*	14.7
Fc1ccccc1N1CCN(CCCc2ccccc2)CC1	-8.7	-63.2*	-0.5	2.9	-2.4
CC(C)Oc1ccc(CNC(=O)Nc2ccc3c(c2)N(C)C(=O)c2ccccc2S3)cc1	-4.4	-4.2	-0.9	25.2	6.0
Cc1ccccc1-c1noc(-c2ccc(NC3CCCC3)c([N+](=O)[O-])c2)n1	-2.6	2.9	0.1	1.0	-2.1
CCN1C(=O)c2ccccc2Sc2ccc(NC(=O)N3CCN(c4cc(C)ccc4C)CC3)cc21	-0.7	-5.1	-0.4	3.4	11.8
O=S(=O)(c1ccc2ccccc2c1)N1CCN=C1SCc1cccnc1	-2.1	-33.5*	-0.4	3.2	-9.3
CCCCN(C(=O)C1CC(=O)N(CCc2ccc(OC)c(OC)c2)C1)c1c(N)n(CCCC)c(=O)[nH]c1=O (stereo not drawn)	5.8	8.6	-0.1	1.9	30.3*
COc1ccccc1CNC(=O)COC(=O)COc1ccccc1Cc1ccccc1	-5.2	1.8	1.2	4.6	-10.5
Cc1ccc(CCNc2ncnc3onc(-c4ccc(Cl)cc4)c23)cc1	0.6	-10.6	-0.1	2.8	1.6
c1ccc(CC2CCN(c3ncnc4sccc34)CC2)cc1	-7.5	-28.5	1.4	37.7*	-8.8
Cc1cccc(NC(=O)CCn2nc(-c3ccccc3)c3ccccc3c2=O)c1	0.1	-1.1	0.9	7.0	-13.2
O=c1c2ccccc2sn1-c1cc(S(=O)(=O)N2CCOCC2)ccc1N1CCOCC1	-9.9	6.6	0.0	28.8	-2.6
COc1ccc(CCN2C(=S)N(C)C(=O)C2CC(=O)Nc2ccc(OC)cc2)cc1 (stereo not drawn)	-4.0	-11.5	1.3	7.5	3.0
Cc1cccc(CNC(=O)c2cccc(NC(=O)N3CCSc4ncccc43)c2)c1	-4.1	-34.9*	-0.4	1.2	-4.8
SMILES	D1 PAM	D1 antagonist	TRHR agonist	D1 agonist	TRHR enhancer
N=c1sccn1CC(=O)Nc1cccc(Oc2ccccc2)c1	-2.5	3.0	1.9	20.6	12.3
Brc1ccc(-c2csc(N3CCCCC3)n2)cc1	11.0	15.6	0.2	1.1	20.2
Cc1cccc(N2CCN(Cc3nc(-c4ccccc4Cl)oc3C)CC2)n1	-6.8	-31.3*	0.4	0.9	-4.8
CCC(=O)Oc1c(Sc2ccc(Cl)cc2)c(C)nn1-c1ccccc1	0.6	5.7	0.0	-1.0	-3.9
COc1ccc(CNC(=O)C(c2ccco2)N(Cc2cccs2)C(=O)Cc2cccs2)cc1 (stereo not drawn)	7.0	-14.3	-1.6	28.8	3.0
CCOc1cccc(C(=O)Nc2ccc(S(=O)(=O)Nc3cc(C)on3)cc2)c1	4.2	8.0	0.0	0.1	7.2
COc1cc(OC)c(C2Nc3ccccc3-c3nnc(SCc4ccccc4)nc3O2)cc1OC (stereo not drawn)	-0.7	9.1	-0.9	8.5	-0.8
COc1cc(/C=C2\SC(=S)N(CCC(=O)Nc3ccccc3)C2=O)cc(OC)c1OC	0.3	5.9	13.7	45.5*	1.5
CCc1ccc(NC(=S)NC2CC3CCCC(C2)N3Cc2ccccc2)cc1 (stereo not drawn)	0.6	-29.0	-0.5	20.3	7.0
COc1cccc(-c2csc3nc[nH]c(=O)c23)c1	-5.2	-33.5*	-0.6	2.6	6.1
Cc1ccc(NC(=O)CN(c2ccc(Cl)cc2)S(=O)(=O)c2cc([N+](=O)[O-])ccc2Cl)c(C)c1	-15.2	-56.0*	0.2	0.5	-6.1
O=C1Cc2cc(NS(=O)(=O)c3cc(F)ccc3F)cc3c2N1CCC3	-3.6	-60.0*	0.2	1.5	10.4
CCN(CC)C(=O)/C(=C\c1ccc2c(c1)OCO2)NC(=O)c1ccc(Br)cc1	-6.7	-30.0*	-0.3	-1.3	6.9
CCCCn1c(-c2nonc2N)nc2ccccc21	-6.5	-14.4	-0.5	8.1	-9.6
COc1ccc(/C=C/C(=O)OCC(=O)Nc2cc(S(=O)(=O)N(C)C)ccc2Cl)cc1	-11.1	-34.2*	0.3	8.2	-2.0
CCCn1c(-c2ccc(S(=O)(=O)N3CCOCC3)cc2)csc1=Nc1ccc(OCC)cc1	-4.7	-11.6	-1.5	-0.4	11.6
C=CCn1c(COc2ccccc2F)nnc1SCCN1C(=O)c2ccccc2C1=O	-1.1	-10.9	0.1	4.8	38.4*
CC(Sc1nc(=O)cc(N)n1CCc1ccccc1)C(=O)Nc1ccc(Cl)cc1 (stereo not drawn)	-1.8	-33.4*	0.5	16.3	6.8
Cc1cccc(C(=O)Nc2ccc3nc(SCC(=O)N4CCCC4)sc3c2)c1	0.8	-1.3	0.0	-1.6	8.0
Cc1ccc(Cn2c(=O)c3ccccc3n3c(-c4ccccc4)nnc23)cc1	-2.4	1.4	0.6	2.9	-2.7
Cc1ccc(-c2nnn(CC(=O)NC3CCN(Cc4ccccc4)CC3)n2)cc1	-6.2	-8.5	-1.2	30.7*	-10.0
O=C(NCC(c1cccnc1)N1CCN(c2ccccc2F)CC1)c1ccccc1 (stereo not drawn)	-7.2	-31.8*	-0.2	0.7	-13.5
Cc1ccc(CSc2ccc3nnc(CCNS(=O)(=O)c4ccc(C)cc4)n3n2)cc1	-2.0	-2.4	-0.6	-1.3	1.0
